PubChem BioAssay AID540259 (Broad Institute, 2011)
Measured potencies and affinities stand elsewhere. Calls of active or inactive are those of the source.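 The calls were made as follows: active = cell killing, meaning signal decrease, with fitted half-maximal dose at or below ten times the top valid tested dose; inconclusive = poor fit, or flat curve with 30 to 70% signal loss; inactive = the rest.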

test: ATP-based viability loss in HeLa cells – cell-based, CellTiter-Glo luminescence, cherry-pick samples, cytotoxicity control for MITF activator project, dose response (AID 540259); conditions: 24 h; series mostly up to 35 µM; activity change, negative = cytotoxicity: at the top concentration;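 also: 0% = DMSO neutral control and -100% = mitoxantrone positive control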

SMILES	activity change, negative = cytotoxicity
CN1C(=O)C2C=CC1C1C(=O)N(c3ccccc3)C(=O)C21 (configuration not stated)	15.4% (inactive)
COc1ccc2ccccc2c1/C=N/Nc1cccc(C(=O)O)c1	4.52% (inactive)
Cc1ccc(N(O)C(=O)NCCCCNC(=O)N(O)c2ccc(C)cc2)cc1	9.8% (inactive)
O=C(Nc1ccc(NC(=O)c2ccccc2F)cc1)c1cccs1	-13.1% (inactive)
Cc1nc2ccc(NC(=O)Cc3c(F)cccc3Cl)cc2s1	2.92% (inactive)
C/C(=C\c1ccc(N)cc1)c1nc2ccccc2[nH]1	20.2% (inactive)
Cc1ccc2cc(/C=N/Nc3ccc(C(=O)O)cc3)c(Cl)nc2c1	1.67% (inactive)
COc1ccc(-c2ccc3oc(-c4ccsc4)cc(=O)c3c2)cn1	9.06% (inactive)
Cc1ccc(NC(=O)CC(=O)c2ccccc2)cc1C	-0.353% (inactive)
Cc1ccc(/C=N/Nc2ccc(Cl)nn2)cc1	3.79% (inactive)
Cc1cc(NC(=O)Nc2ccc3c(ccn3C)c2)sn1	12.1% (inactive)
O=C(CC1CCCC1)Nc1ccc(Br)cc1	-3.11% (inactive)
CC1CCN(C(=O)Nc2ccc3nsnc3c2)CC1	7.47% (inactive)
O=C(NCC1CC1)Nc1ccc(Cl)cc1	8.75% (inactive)
Cc1cccc(NC(=O)c2onc3c2CCCC3)c1C	3.8% (inactive)
CC1CCc2sc(C(=O)Nc3ccc(C(N)=O)cc3)cc2C1 (configuration not stated)	10.9% (inactive)
CCc1ccc2[nH]c3nc(C)cc(C)c3c(=O)c2c1	-2.28% (inactive)
O=C1OC(c2ccccc2)=C/C1=C/N1CCCCC1	7.7% (inactive)
N#C/C(=N\Nc1ccccc1F)C(=N)N1CCCCC1	-9.97% (inactive)

SMILES	activity change, negative = cytotoxicity
Cc1cc(C(=O)Cn2nc(C(=O)O)c3ccccc3c2=O)c(C)n1CC(F)(F)F	7.32% (inactive)
CN(C)c1ccc(CSc2ccccc2)cc1	4.63% (inactive)
O=C(Nc1ccccc1)Nc1ccc2nnsc2c1	-3.18% (inactive)
Cc1cc(Cl)ccc1OCc1cn2cccnc2n1	14.3% (inactive)
NNC(=O)c1ccc2nc(-c3ccc(Br)cc3)cn2c1	11.7% (inactive)
O=C(OCc1csc(-c2ccccc2)n1)c1ccc(O)cc1	23.3% (inactive)
COC(=O)Cc1csc(Nc2ccccc2Cl)n1	9.68% (inactive)
COc1ccc(Oc2ncnc3sccc23)cc1	2.48% (inactive)
O=C(Nc1cccc(F)c1)NC1CCCCCCC1	-4.47% (inactive)
COc1ccc(C(=O)NCCn2ccc3ccccc32)cc1	10.6% (inactive)
Cc1cccc(-c2noc(Cc3ccccc3)n2)c1	9.03% (inactive)
O=c1c2ccccc2oc2cc(NCCCn3ccnc3)ccc12	-2.6% (inactive)
Cc1ccc(C2=NN(S(C)(=O)=O)C(c3cccs3)C2)cc1 (configuration not stated)	-4.21% (inactive)
CCc1ccc(OC(=O)Nc2ccccc2)cc1	11.3% (inactive)
COc1ccc2oc(=O)c(C(=O)N3CCN(c4ccccc4C)CC3)cc2c1	6.89% (inactive)
COC(=O)c1ccc(CSC2=NCCS2)cc1	9.68% (inactive)
CSc1cccc(NC(=O)c2cnn3ccccc23)c1	-3.79% (inactive)
C=CCNc1nc(-c2ccc(Cl)cc2)cs1	-14.9% (inactive)
